Whole data set: some 33,000 sequences, median “E-score (-0.5 to 0.5)” near -0.0014, cut for the highest 2% near 0.25. The entries come from a sample that favours the highest values as a whole.
Target: T1, Cad1 (UniProt P24813)
T1 sequence: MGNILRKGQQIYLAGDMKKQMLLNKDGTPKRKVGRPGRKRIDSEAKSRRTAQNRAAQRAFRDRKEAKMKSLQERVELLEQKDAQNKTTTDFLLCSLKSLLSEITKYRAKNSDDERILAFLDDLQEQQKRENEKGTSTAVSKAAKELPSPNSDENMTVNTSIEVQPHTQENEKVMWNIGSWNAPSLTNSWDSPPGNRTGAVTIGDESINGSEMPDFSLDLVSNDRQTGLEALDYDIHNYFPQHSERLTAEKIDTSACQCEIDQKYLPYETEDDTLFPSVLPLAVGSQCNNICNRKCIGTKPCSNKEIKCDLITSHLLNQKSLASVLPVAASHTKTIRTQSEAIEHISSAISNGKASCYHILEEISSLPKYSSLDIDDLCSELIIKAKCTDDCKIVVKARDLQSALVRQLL
Assay: PBM E-score (8-mer binding enrichment) (E-score (-0.5 to 0.5)); higher = stronger / more preferred TF binding
Conditions: protein concentration: 100 nM; construct: GST-full length
Procedure, shortened: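 Bound GST-tagged yeast transcription factors, applied at about 100-200 nM to double-stranded universal all-10-mer Agilent arrays, were detected with fluorescent anti-GST. Scans were normalised with masliner. A modified Wilcoxon-Mann-Whitney statistic, the E-score, was assigned to each ungapped eight-base word pooled with its reverse complement by the Universal PBM Analysis Suite.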

Sequence	PBM E-score
ATAACGAA	0.258
ACCAATAT	0.306
AGTACGCA	-0.129
ATGACGTC	0.0734
CTCCCTGA	-0.247
GGAGCAAC	-0.0625
ATTATAAC	0.0512
CTAATTAG	0.41
CCTGATTC	0.0985
CTGGAATC	-0.0416
CTTACGTC	-0.0353
CGAATAGC	0.0486
AAACTCAA	0.163
ATCGATTC	0.0832
TCACAAAA	0.253
AGTCCTTG	-0.0247
ATACGTAC	-0.0354
ATCCGTTA	0.303
TCGACAAA	0.195
CAACCGTG	0.00095
ACGCGGCC	-0.0773
AGCTAGTG	-0.0897
CCAACTGG	0.025
AGCCGCTG	-0.0754
ACGAAAGT	0.0253

Sequence	PBM E-score
AAGTTGGG	-0.0322
CCTAGCAA	-0.0559
CCTGCTAG	-0.182
ATTCAATG	0.114
AATTACAT	0.354
TCATTCAA	0.13
AATATCAA	0.138
AGATCCTG	-0.0555
GCTTACAA	0.308
GCAGAGGA	0.0638
AAGCGCTA	0.107
GAACAAAA	0.274
CTTGGGGA	0.0866
GGTGGCAA	-0.0998
CAGGATCA	-0.0245
CTCGTAAA	0.0173
GAACTATA	0.09
CTAGTTGC	0.0214
CGCATTCC	-0.216
ACCGCGGA	0.207
CGTAGTAC	-0.00804
CTTATATC	0.0947
CTCTAGTC	-0.388
AAAAAATT	0.12
ACAGAACC	0.0474

Sequence	PBM E-score
AATTATCC	0.0534
AGAGAGGC	-0.297
CCGCTGTC	0.00182
CGTAACCC	-0.0539
AATATAGT	0.281
ACTGCACT	0.0895
ATGTCGAC	0.276
ATACACTA	0.205
GATATTCC	0.0127
ATTATGTA	0.311
GCGGAGAC	0.267
CGTAACTA	-0.001
GCCGCCGA	0.277
ATCCTAAA	-0.12
GAACAAAC	0.0779
GCGGGATA	0.0173
AGCGCAAA	0.189
ATAACAAG	0.205
CAATGATA	0.0335
AACTGATA	0.0697
AGTGTTAA	0.255
ATCCACTA	0.127
AAATCGGA	0.171
TATAAATA	0.25
TAAGCTGA	0.208

Sequence	PBM E-score
GCTAGTCA	-0.0828
ACTCCCGA	0.0151
GGAATTAC	0.21
AGCCGGCG	0.0742
GTCGAAGA	-0.0249
GAATTATA	0.19
CGTTATAA	0.163
ATAAGGGG	-0.0559
CTGTTAAC	0.258
GGCTTAAC	0.0615
AAAGAACC	0.0643
CTTATTCA	0.17
TCGATTAA	0.301
GAAGCCAA	-0.183
AGACCTAT	0.111
AGCGGGCC	-0.0503
CAACCAAA	0.0894
CTCGCGAC	0.15
AATTAGTG	0.316
CAGTTACA	-0.00475
GAATTAAA	-0.0332
AACGGGGT	-0.13
AAACCCAG	0.0892
CGTTCTGA	-0.16
AAAATTAA	0.209

Sequence	PBM E-score
ACGCGTAA	0.176
CACGGAAG	-0.00842
AACGAAAG	0.0872
ACGCATGA	0.0155
GTAAGGAC	-0.19
ATGACTAA	0.377
ATAATTAC	0.295
ATAATACG	0.186
GAAATTAA	0.295
ATATTACC	0.28
CCCGCCTA	0.0947
ATCGATGA	0.13
CCCGGAAA	0.134
GTTATTTA	0.153
AGTTCATC	0.0446
ACATTGTG	-0.0593
CAACCGCG	0.297
TAAAATAA	0.164
TACTAGTA	0.273
AGCCAGAT	-0.239
AATAATTG	0.0365
AGGGGTCA	-0.304
CTCGTAAG	0.264
TTAAACAA	-0.157
AGGCGCGC	0.161

Sequence	PBM E-score
GCACCTCA	0.0626
ATAAAACA	0.0107
CCTATTAA	-0.00224
CAGCGCTA	0.157
AAAGAACA	0.0562
ATATCAAC	0.253
AGTAATCA	0.297
AATTCCAT	0.0643
ATGAGTAC	0.0206
AACCGGTA	-0.0764
CAAACTAA	0.258
GACAAAGA	0.276
TGGAACAA	0.144
AACCAATT	0.297
AATCGGAG	0.0523
AAATATAA	0.247
GCGCGTAA	0.293
GACTGATC	-0.075
GATCAAGC	-0.0801
CAACCGCA	0.066
ATGACGAA	0.145
CCCTAGGC	-0.079
TAGTAATA	0.371
AGCGATCG	0.216
CGATTCTC	0.0405

Sequence	PBM E-score
CATAGCAC	-0.0299
CTGCGCTA	0.0362
GCCTGAGA	-0.169
ATGGCCAT	0.252
TATATTAA	0.326
ACTAATCG	0.356
ATTAGCAG	0.0216
ACGTCCGA	-0.0154
ATCAGCAA	0.122
CTTTCAGA	0.0705
TGACAAAA	0.251
AGCAGCGG	-0.0904
CATAAGCC	0.0914
CTATGATA	0.0824
TCCAAGAA	-0.0134
GCTAATGA	-0.0534
CTAACTAA	0.206
GGCGGTAA	0.045
CATAATTA	0.279
AAACCGCC	-0.0149
ATCCGGAA	0.22
ATTTTCCG	0.304
TCACGTGA	0.125
AGCTCGAA	0.151
ACGGAAAA	0.24

Sequence	PBM E-score
GGCGCAGA	0.00055
GACAAGTC	0.00519
GTGCGCAA	0.0688
TAATAACA	0.15
CTTCGCGC	0.263
ATAAATAC	0.252
ATCCCAAT	-0.122
ACGGATAG	0.0118
AACGGAAA	0.219
CAAACCGA	0.0658
CCAGTCTC	-0.286
AATCGATT	0.198
ACACAACT	0.0775
GGTCGCGA	0.273
AAATTAGG	0.13
AACGCCGG	-0.0998
ATCCGGAC	0.131
ATTATCAA	0.297
AACGCTTC	-0.0949
AGTATATC	0.0175
ATTAGTGA	0.14
CTCAGCAA	0.106
AATTCCAC	0.111
CCTTATTA	0.211
GCTAATCA	0.215

Sequence	PBM E-score
CACTGCGC	-0.0286
AAGAGTCG	0.0695
AGCTAGCT	0.162
CTGCGCGA	0.13
AAACGAAA	0.287
AAATAATC	0.198
ACGGATCC	-0.0362
AGTATTAG	0.299
CTGACAAC	0.0707
AGCTGAAT	-0.00032
CGGCACAA	-0.103
ATGGGGGC	-0.349
ATCATAAT	0.144
GCGATTAA	0.123
AAAGTCGA	-0.0137
CAACGTTC	-0.009
TGGGAACA	-0.0827
TACAACTA	0.0174
CCAAATAC	0.013
ACTAGAGA	-0.224
ATTATTCG	0.195
CAACCGAA	0.168
GTGGGTGA	0.0388
AAAAATTG	-0.134
CAGAGACC	-0.145

Sequence	PBM E-score
AGCGGCTC	-0.0559
TAAGTCCA	0.0496
ACGGCCCT	-0.0728
AGATACAA	0.256
AAGTAACA	0.0629
CAGCTTCA	0.0676
GCGCGCAA	0.303
TACCACTA	-0.0282
ACGGATCA	0.215
GCTTACCC	0.034
TTAATTAA	0.0562
TCATTAAA	0.265
AAGCCCTT	-0.0922
ATTTAATC	0.285
CAGCCATG	-0.077
GCGGCTTA	0.227
ATTGATTG	0.133
AGTTTGTG	-0.0199
ACCAGGCA	-0.169
CATACTGA	0.103
GCATCCCA	-0.303
CGCGAAGA	0.273
CTACCTGA	-0.0406
GACGAAAA	0.297
ACGGCGCC	0.139

Sequence	PBM E-score
CTTTAATC	-0.00133
CTCGAAGC	0.00892
TAGTAAGA	0.265
ACCCGGCG	-0.12
AAATATGC	0.069
CGTCCGGA	0.099
AAGGGGCT	0.0431
CGCAATCC	0.248
ACGTGGAG	-0.0145
CCCCTGCA	-0.246
GAGAGAAA	0.14
GATAACTA	0.1
ATACTTCA	-0.0179
GATTACAC	0.156
CGTTAGTA	0.289
AATATTAA	0.281
CAATTACA	0.241
TAGAACTA	0.0157
GTTTGAAA	0.113
GGAACCGA	0.0676
CCCGTTCG	0.016
GTGTCAAA	0.163
TGTGAAAA	0.103
ACGGAAAT	0.288
CGCGCACG	0.0231

Sequence	PBM E-score
AGTCTCAT	-0.0485
GTTGCTGA	0.111
GTATCAAA	0.142
GCTCGGTA	-0.203
AATGTAAT	0.324
ATTATAAT	0.227
CTGCTGAC	0.275
GGCTCATA	0.0877
ACGCTGTC	-0.187
TAGAGGCA	-0.166
GCATCGAC	-0.0789
GAACTTAA	0.116
TAAAAATA	0.277
ATGGTCCC	-0.189
GAGTAATA	0.198
GTACATAA	0.0232
CCGATCGA	0.0111
GTACCATA	-0.158
ATTTGTCG	0.147
GAATATTC	0.338
CGCAGACC	-0.146
GCATATGA	0.118
CAATAATA	0.208
CTATTTAA	-0.0377
CGTATGGC	0.14

Sequence	PBM E-score
GTTGTTAA	0.259
ACAAACAA	0.176
ACTTTGGC	-0.0521
TGCTTACA	0.235
ATTTGCAA	0.277
AGGTCCCG	-0.0309
CTCCGGAC	0.00021
TCTTACCA	-0.131
CGCGAAGC	0.219
CGCCCTGC	-0.128
ATAAACAA	0.261
CATTACGA	0.0111
GATTATAA	0.29
CTTATAAG	-0.047
CGCATATC	0.318
AGGCTACA	0.00724
ATGTAAGC	0.305
TACATTAA	0.26
AACCAAAC	-0.102
AGTATACA	0.207
AACCAGTG	-0.0556
CGAACTGA	-0.17
GCATCATA	0.296
AAAGTTCT	0.0926
ATTCCTTC	0.105

Sequence	PBM E-score
GTCTAGTA	0.0789
CGGAAACG	-0.0175
ATATTATC	0.096
GCCGGGAC	-0.0972
GGATTACA	0.0354
GCGCAGAA	0.262
CGCTACTA	0.276
ATACGTAA	0.2
GGCCTCAC	0.0157
ACCCAAGT	-0.0625
AATTCGGC	-0.0493
GAACATAA	0.111
CCGTTCCC	-0.0828
AAAAGAAC	0.118
AAGCGCTC	0.0197
AATACTCC	-0.123
GACTAAAA	0.114
AATATGGA	0.0714
AATTAAGA	0.104

From the supplement of paper PMC3334620
